Screening data as filed in PubChem BioAssay.
An excerpt weighted towards active compounds, which were near 8.5% of everything screened.
KDM4E inh = blocks human JMJD2E demethylase activity | B2RXH2 | JMJD2E catalytic domain, FDH-coupled NADH fluorescence (FDH is formaldehyde dehydrogenase) | Potency, µM (titrated, usually from 57.1 µM), for the others: at the top dose activity change, negative = inhibition, most hits filed as inhibitors | 230,000 compounds, 1.6% hits | AID 2147; active means well fitted inhibition curve with a large enough effect, not every such curve was filed as active; inconclusive means small, poorly fitted or top-dose-only effect, or another doubt; inactive means no such curve, though single readings can be large or run the other way;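 further: potency means the concentration at half of the fitted maximal effect; 0% = wells with enzyme and -100% = buffer wells without enzyme; nearly all actives have a fitted effect of over 50% in size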
FBPA coupling cs = coupling enzyme interference in Giardia aldolase counter-screen; activity change, negative = inhibition, % at 58.2 µM, hits read low; 290,000 compounds, 0.67% hits; coupling enzyme system counterscreen, AmpLite Red fluorescence; AID 2472; in the data active means activity change below about -30%
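Counterscreen of the coupled detection system alone, without aldolase: glyceraldehyde-3-phosphate coupling enzymes plus AmpLite Red readout. Compounds at 57.5 uM final, 10 min RT preincubation, 20 min RT reaction, fluorescence 525/598 nm.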
Sfp inh = blocks B. subtilis Sfp PPTase activity; Q9F4F7; Biochemical Sfp PPTase activity, qHTS; Potency, µM, for inactives: largest response in the series, negative = inhibition, actives largely listed as inhibitors; 310,000 compounds, 3.5% hits; AID 1490;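 further: the enzyme is Sfp with the accession as filed and its product quenches rhodamine fluorescence; potency means the concentration at half of the fitted maximal effect; 0% = enzyme reaction without inhibitor and -100% = no enzyme wells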
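Buffer: 50 mM Hepes-Na pH 7.6, 10 mM MgCl2, 0.01% Nonidet P-40, 0.01% BSA. Enzyme 15 nM, pre-exposed to compound 15 min; substrates then added and fluorescence change tracked over 30 min.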
NPSR antag = blocks cAMP signaling of the human neuropeptide S receptor; CHO-NPSR cells, cAMP TR-FRET, antagonist mode; 220,000 compounds, 1% hits; Q6W5P4; Potency, µM (highest dose often 38.3 µM), for inactives: at the top dose activity change, negative = inhibition, hits mostly inhibitors; further: potency means the concentration at half of the fitted maximal effect; nearly all actives have a fitted effect of over 50% in size
ALDH1A1 inh = blocks purified human ALDH1A1 activity; AID 1030; Potency, µM (series often up to 75.3 µM), inactives show top-dose activity, negative = inhibition, actives largely listed as inhibitors; Purified ALDH1A1, NADH fluorescence, propionaldehyde substrate; 220,000 compounds, 7.3% hits; P00352; active means well fitted inhibition curve with a large enough effect, not every such curve was filed as active; inconclusive means small, poorly fitted or top-dose-only effect, or another doubt; inactive means no such curve, though single readings can be large or run the other way;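 further: potency means the concentration at half of the fitted maximal effect; plate controls were no enzyme wells and a reference inhibitor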
GoLoco inh red = RGS12 GoLoco-Gai1 interaction inhibition | P63096 | Gai1:RGS12 GoLoco peptide FP, rhodamine, 10 min | Potency, µM (top dose mostly 61.6 µM), without a hit: at the highest dose activity, negative = inhibition, hits mostly inhibitors | 230,000 compounds, 0.44% hits; active means well fitted inhibition curve with a large enough effect, not every such curve was filed as active; inactive means no such curve, though single readings can be large or run the other way; further: potency means the concentration at half of the fitted maximal effect; nearly all actives have a fitted effect of over 30% in size
Target sequence (P63096 whole entry, looked up): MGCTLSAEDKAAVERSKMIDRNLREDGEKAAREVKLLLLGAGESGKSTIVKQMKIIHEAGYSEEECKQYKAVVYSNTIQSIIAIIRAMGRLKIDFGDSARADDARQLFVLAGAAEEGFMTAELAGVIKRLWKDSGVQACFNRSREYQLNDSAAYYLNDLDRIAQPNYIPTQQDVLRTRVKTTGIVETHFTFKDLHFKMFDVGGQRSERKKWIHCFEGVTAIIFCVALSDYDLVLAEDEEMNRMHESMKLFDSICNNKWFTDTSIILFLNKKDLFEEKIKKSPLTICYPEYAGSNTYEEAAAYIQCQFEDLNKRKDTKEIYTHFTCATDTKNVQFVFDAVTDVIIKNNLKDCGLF
* hit, by the source's call; ! = not active in a repeat; [ ] = another dose, or the depositor's remark. Unless noted, the call rests on the fitted dose curve; in most records, active means well fitted curve in the direction sought with a large enough effect; inconclusive means small, poorly fitted or top-dose-only effect, or another doubt; inactive means no such curve, though single readings can be large; an effect the other way counts as inactive or inconclusive. Unless noted, on the % scale 0 is the no-effect control and ±100 the full control effect.

Cc1ccc(C)c(Cn2c(O)c(N=NC(=S)Nc3ccccc3F)c3ccccc32)c1 was read as KDM4E inh -4%, FBPA coupling cs 0, Sfp inh -17%, NPSR antag 6%, ALDH1A1 inh 13µM* and GoLoco inh red 3%.
Screening O=C(N/N=C/c1ccccn1)c1ccc(Cl)cc1 returned FBPA coupling cs -2 and Sfp inh 32µM*.
For CC(C)(C)c1ccc(OCc2ccc(C(=O)N/N=C/c3ccc(O)c(O)c3)cc2)cc1 the results were KDM4E inh inconclusive, FBPA coupling cs -6, Sfp inh -8%, NPSR antag 13µM*, ALDH1A1 inh -1% and GoLoco inh red 1%.
CCCc1nc2ccccc2c(=O)n1/N=C/c1ccc(O)cc1O was read as KDM4E inh 32µM*, FBPA coupling cs 3, Sfp inh -2%, NPSR antag -30%[46.1 µM], ALDH1A1 inh inconclusive and GoLoco inh red 4%.
For O=C(NCc1ccc(Cl)cc1Cl)C1CCN(S(=O)(=O)c2ccc3c(c2)OCCCO3)CC1 the results were KDM4E inh -2%, FBPA coupling cs 2, Sfp inh 8%, NPSR antag -18%[46.1 µM], ALDH1A1 inh inconclusive and GoLoco inh red -22%.
For O=C(CSc1nnc(C2CC2)n1Cc1ccccc1)c1ccc(S(=O)(=O)N2CCOCC2)cc1 the results were KDM4E inh -8%, FBPA coupling cs 0, Sfp inh 13µM*, NPSR antag 5%[46.1 µM], ALDH1A1 inh 11µM* and GoLoco inh red -10%.
`Cc1ccc(C(C(=O)NC2CCCC2)N(Cc2cccnc2)C(=O)c2snc(C(N)=O)c2N)o1` (stereo not drawn) gave KDM4E inh 1%, FBPA coupling cs -1, Sfp inh -32%, NPSR antag -10%[46.1 µM] and ALDH1A1 inh 1%.
O=C(Nc1nc2c(s1)CCCC2)c1cccs1 was read as KDM4E inh 3%, FBPA coupling cs 0, Sfp inh 3%, NPSR antag -14%[46.1 µM], ALDH1A1 inh -5% and GoLoco inh red 7%.
Screening O=C(CCc1nc2ccccc2[nH]1)N1CCc2ccccc2C1 returned KDM4E inh -9%, FBPA coupling cs -34*, Sfp inh 5%, NPSR antag 13%, ALDH1A1 inh -3% and GoLoco inh red -14%.
COC(=O)c1ccccc1COn1c(=O)c(C)[n+]([O-])c2ccccc21 was read as KDM4E inh -14%, FBPA coupling cs -5, Sfp inh -2%, NPSR antag -2%[46.1 µM], ALDH1A1 inh 22µM* and GoLoco inh red 17%.
Screening Cc1cc(CNCc2c(C(=O)N3CCCCCCC3)nc3ccc(Cl)cn23)nn1C returned KDM4E inh 5%, FBPA coupling cs 1, Sfp inh 27%, NPSR antag 4%, ALDH1A1 inh 16µM* and GoLoco inh red 8%.
For O=C(c1cnn(C(=O)c2ccccc2)c1)c1ccccc1O the results were KDM4E inh 5%, FBPA coupling cs 1, Sfp inh 0%, NPSR antag -4%, ALDH1A1 inh 2.2µM* and GoLoco inh red 1%.
For CCCCc1cc2c(cn1)=C(OC(=O)C1CCCC1)C(C)(OC(=O)CC)C(=O)C=2 (stereo not drawn) the results were KDM4E inh 14%[11.4 µM], FBPA coupling cs -4, Sfp inh 10%, ALDH1A1 inh inconclusive and GoLoco inh red 2%[14.2 µM].
Screening CCN(c1cccc(C)c1)S(=O)(=O)c1c(C)[nH]c(C)c1C(=O)N1CCCCC1 returned FBPA coupling cs 4 and Sfp inh 15%.
Screening O=[N+]([O-])c1ccccc1S(=O)(=O)NCCc1ccncc1 returned KDM4E inh 8%, FBPA coupling cs 2, Sfp inh 9%, NPSR antag 18%, ALDH1A1 inh 18µM* and GoLoco inh red -5%.
Screening O=c1[nH]cnc2c1cnn2Cc1ccccc1Cl returned FBPA coupling cs -5 and Sfp inh -1%.
N[C@@H](C(=O)O)c1ccc(C(=O)O)cc1 was read as KDM4E inh inconclusive, FBPA coupling cs 2, Sfp inh 4%, ALDH1A1 inh -1% and GoLoco inh red 97%.
